Source: PubChem BioAssay (EPA / NIEHS)
“And” between values parts separate entries of the source, which are not always exact repeats. Equal values may be shown once. Some structures have more than one record in an assay (separate samples or runs), and their calls can disagree. The source made the active and inactive calls. How the source made its calls: active means hit-call score of the fitted dose curve at least 0.9, where 1 is the maximum; inactive means score below 0.9.

read-out: CD69, CD69 (gene 969); experiment: BSK_IMphg_CD69: BioMAP Diversity Plus: IMphg Assay for CD69 Biomarker Activity (AID 2284257); conditions: primary human endothelial cells with macrophages
Experimental: BSK_IMphg is a cell-based, multiplexed-readout assay that uses venular endothelial cells and macrophages, a human vascular primary cell, with measurements taken at 24 hours after chemical dosing in a microplate: 96-well plate.BSK_IMphg_CD69 is an assay component measured in the BSK_IMphg assay. It measures CD69 antibody related to regulation of gene expression using ELISA technology.Data from the assay component BSK_IMphg_CD69 was analyzed at the endpoint, BSK_IMphg_CD69, in the positive analysis fitting direction relative to DMSO as the negative control and baseline of activity. Using a type of binding reporter, gain or loss-of-signal activity can be used to understand protein changes. To generalize the intended target to other relatable targets, this assay endpoint is annotated to the 'cytokine' intended target family, where the subfamily is 'inflammatory factor'.
The levels of cell surface (or secreted, indicated by the prefix "s") biomarker endpoints were measured by ELISA. Overt cytotoxicity to cells in confluent adherent cultures (all systems other than the BT system) was assessed by measuring total protein levels using sulforhodamine B (SRB) staining in parallel cultures at the time of biomarker measurements, indicated as SRB endpoints. For proliferation assays for adherent cell types, individual cell types are cultured at sub-confluence and relative cell numbers quantified by SRB staining at time points optimized for each system (48 h: 3C and CASM3C systems; 72 h: BT and HDF3CGF systems; 96 h: SAg system). SRB was performed by staining cells with 0.1% SRB after fixation with 10% TCA and reading wells at 560 nm.Viability and proliferation of PBMC (T cells) was quantified by Alamar Blue reduction for the SAg and BT systems. For PBMC viability (referred to as PBMC Cytotoxicity within the assay endpoint names), cells were plated (75,000/well in a 96-well plate) and then chemical samples added for 1 h before addition of activators, SEB and TSST-1 (20 ng/mL final concentration each). Cells were incubated for 90 h. Then, Alamar Blue (20 uL/well) (Invitrogen, Cat DAL1100) was added for 6 h, and the plates were read with a fluorescence microplate reader at 546/580 nm (excitation/emission). For PBMC proliferation, cells were plated and activated as above but incubated for only 16 h prior to addition of Alamar Blue. Plates were read after 6 h.

Row | SMILES | AC50 | outcome
1 | O=C(Cl)C(F)(F)C(F)(F)C(F)(F)C(F)(F)C(F)(F)C(F)(F)C(F)(F)C(F)(F)F | 55.1 µM (active) and 33.8 µM (active) and 45.9 µM (active) | 
2 | O=C(O)C(F)(F)C(F)(F)C(F)(F)C(F)(F)F |  | inactive
3 | O=C(O)C(F)(F)C(F)(F)C(F)(F)C(F)(F)C(F)(F)C(F)(F)C(F)(F)C(F)(F)C(F)(F)C(F)(F)C(F)(F)C(F)(F)C(F)(F)F |  | inactive
4 | NC(=O)C(F)(F)C(F)(F)C(F)(F)C(F)(F)F |  | inactive
5 | C=CC(F)(F)C(F)(F)C(F)(F)C(F)(F)C(F)(F)C(F)(F)C(F)(F)C(F)(F)F |  | inactive
6 | CC(C)(C)C(=O)CC(=O)C(F)(F)C(F)(F)C(F)(F)F |  | inactive
7 | N=C(N)C(F)(F)C(F)(F)C(F)(F)C(F)(F)C(F)(F)C(F)(F)C(F)(F)F |  | inactive
8 | OCCCC(F)(F)C(F)(F)C(F)(F)C(F)(F)C(F)(F)C(F)(F)C(F)(F)F | 50 µM (active) | inactive
9 | O=P(O)(O)OCCC(F)(F)C(F)(F)C(F)(F)C(F)(F)C(F)(F)C(F)(F)F |  | inactive
10 | OCC(F)(F)C(F)(F)C(F)(F)F |  | inactive
11 | OCC(F)(F)C(F)(F)C(F)(F)C(F)(F)C(F)(F)C(F)(F)F |  | inactive
12 | FC(F)(F)C(F)(F)C(F)(F)CI |  | inactive
13 | FC(F)(F)C(F)(F)C(F)(F)N(C(F)(F)C(F)(F)C(F)(F)F)C(F)(F)C(F)(F)C(F)(F)F | 1.09 µM (active) | inactive
14 | OCC(F)(F)C(F)(F)C(F)(F)C(F)(F)C(F)(F)C(F)F |  | inactive
15 | CCCCCCCCC(F)(F)C(F)(F)C(F)(F)C(F)(F)C(F)(F)C(F)(F)F |  | inactive
16 | O=C(CC(=O)C(F)(F)C(F)(F)F)C(F)(F)F |  | inactive
17 | COC(=O)CCC(F)(F)C(F)(F)C(F)(F)C(F)(F)F |  | inactive
18 | FC(F)(F)C(F)(F)C(F)(F)C(F)(F)C(F)(F)CCI |  | inactive

Row | SMILES | AC50 | outcome
19 | O=S(=O)(O)C(F)(F)C(F)(F)C(F)(F)C(F)(F)C(F)(F)C(F)(F)C(F)(F)F |  | inactive
20 | O=C(O)C(F)(F)C(F)(F)C(F)(F)C(F)(F)C(F)(F)C(F)(F)C(F)(F)C(F)(F)C(F)(F)C(F)F | 30 µM (active) | inactive
21 | O=C(O)C(F)(F)C(F)(F)OC(F)(F)F |  | inactive
22 | O=C(O)C(F)(F)C(F)(F)C(F)(F)C(F)(F)C(F)(F)C(F)(F)C(F)(F)C(F)(F)C(F)(F)C(F)(F)C(F)(F)C(F)(F)F |  | inactive
23 | FC(F)(Br)C(F)(F)C(F)(F)C(F)(F)C(F)(F)C(F)(F)Br |  | inactive
24 | OCC(F)(F)C(F)(F)C(F)(F)C(F)F |  | inactive
25 | FC1CC(F)(F)C(F)(F)C1(F)F (stereo not given) |  | inactive
26 | CCO[Si](CCC(F)(F)C(F)(F)C(F)(F)C(F)(F)C(F)(F)C(F)(F)F)(OCC)OCC | 0.26 µM (active) | inactive
27 | FC(F)(F)C(F)(F)C(F)(F)C(F)(F)C(F)(F)C(F)(F)C(F)(F)I |  | inactive
28 | C=C(C)C(=O)OCC(F)(F)C(F)(F)C(F)(F)C(F)(F)C(F)(F)C(F)(F)C(F)(F)F |  | inactive
29 | FC(F)(F)C(F)(F)CNCC(F)(F)C(F)(F)F |  | inactive
30 | FC(F)(I)C(F)(F)C(F)(F)C(F)(F)I | 10.1 µM (active) | inactive
31 | FC(F)(F)C(F)(F)C(F)(F)C(F)(F)C(F)(F)C(F)(F)C(F)(F)C(F)(F)F |  | inactive
32 | FC(F)(F)C(F)(F)C(F)(F)C(F)(F)CCI |  | inactive
33 | FC(F)(F)C(F)(F)C(F)(F)C(F)(F)C(F)(F)C(F)(F)CCS |  | inactive
34 | C=C(C)C(=O)OCC(F)(F)C(F)(F)C(F)(F)F |  | inactive
35 | OCCCC(F)(F)C(F)(F)C(F)(F)F |  | inactive
